Screening results (PubChem BioAssay)
HepG2 tox: qHTS for Inhibitors of TGF-b: Cytotox Counterscreen; HepG2 CAGA-GFP viability, ATP luminescence, 18 h; Potency, µM (top dose mostly 46.1 µM), without a hit: at the top dose activity change, negative = cytotoxicity, most hits filed as cytotoxic; 410,000 compounds, 0.76% hits; also: potency is read from the fitted curve at half-maximal effect
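HepG2 CAGA-GFP cells (1000/well, DMEM with 1% FBS) received compound, then TGF-beta at 500 pg/mL final, and were incubated 18 hours at 37 degrees C. Viability was read by CellTiter-Glo luminescence. Media-only wells were set as complete cell-killing and DMSO as no toxicity.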
DT40 TDP1 CPT: qHTS for Inhibitors of human tyrosyl-DNA phosphodiesterase 1 (TDP1): qHTS in cells in presence of CPT. Potency, µM (series often up to 46.2 µM), without a hit: top-dose activity change, negative = growth inhibition, hits mostly inhibitors. chicken DT40 Tdp1-/-;hTDP1 cells + 20 nM CPT, ATP luminescence, 48 h. AID 686979, 2013. 420,000 compounds, 12% hits; also: potency is read from the fitted curve at half-maximal effect; % is scaled to controls: 0 for no effect and ±100 for the full control effect; nearly all actives have a fitted effect of over 55% in size
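Cell growth measured by CellTiter-Glo luminescence after a minimum 48 h, 37 C compound exposure with 20 nM CPT in Tdp1-knockout DT40 cells stably expressing hTDP1, seeded 400/well; qHTS titration format.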
IL-1B inflam inh: qHTS for Inhibitors of Inflammasome Signaling: IL-1-beta AlphaLISA Primary Screen | THP-1 LPS/ATP IL-1B secretion, AlphaLISA, 16 h; hits give low values | activity change, % at 57.5 µM | 360,000 compounds, 4.7% hits; in the data active = activity change below about -50%; inconclusive = mostly about -30% to -49%; also: % is scaled to controls: 0 for no effect and ±100 for the full control effect
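THP-1 cells pretreated 1 hr with compounds (up to 57.5 uM final), then stimulated with LPS (250 ng/mL final) plus ATP (1.25 mM final); secreted IL-1B measured by AlphaLISA after 16 hr, decreased signal indicating inhibition.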
TDP1 inh: qHTS Assay for Inhibitors of Tyrosyl-DNA Phosphodiesterase (TDP1); Tyrosyl-DNA phosphodiesterase 1 (Homo sapiens), Q9NUW8; recombinant TDP1, AlphaScreen DNA substrate cleavage; Potency, µM (series often up to 130 µM), inactives show at the top dose activity change, negative = inhibition, hits mostly inhibitors; 350,000 compounds, 0.28% hits; also: potency is read from the fitted curve at half-maximal effect; % is scaled to controls: 0 for no effect and ±100 for the full control effect; nearly all actives have a fitted effect of over 40% in size
Target sequence (Q9NUW8 whole entry, looked up): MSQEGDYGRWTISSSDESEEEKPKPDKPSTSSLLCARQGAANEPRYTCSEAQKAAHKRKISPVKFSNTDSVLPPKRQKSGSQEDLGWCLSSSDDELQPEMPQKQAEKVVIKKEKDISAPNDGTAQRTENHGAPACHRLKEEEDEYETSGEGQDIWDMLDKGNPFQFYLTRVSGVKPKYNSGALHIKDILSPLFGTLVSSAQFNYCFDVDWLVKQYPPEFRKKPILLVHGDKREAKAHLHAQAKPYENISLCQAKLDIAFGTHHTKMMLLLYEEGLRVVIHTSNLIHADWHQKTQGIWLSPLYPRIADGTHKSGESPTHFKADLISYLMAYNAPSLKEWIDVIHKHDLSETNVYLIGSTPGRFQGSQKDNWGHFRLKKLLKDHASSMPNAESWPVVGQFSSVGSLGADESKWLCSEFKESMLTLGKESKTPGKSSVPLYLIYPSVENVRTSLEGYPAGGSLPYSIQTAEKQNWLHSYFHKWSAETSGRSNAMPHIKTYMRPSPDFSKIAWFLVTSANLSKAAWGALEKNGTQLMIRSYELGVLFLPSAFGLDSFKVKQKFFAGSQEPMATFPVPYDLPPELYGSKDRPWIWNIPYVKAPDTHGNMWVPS
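Tdp1 1 nM final; 15 min RT w/ cpd; substrate 15 nM, 5 min; beads 10 ug/ml, 10 min; AlphaScreen read. Neg ctrl: no enzyme.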
TGFb SMAD3 inh: qHTS for Inhibitors of TGF-b; HepG2 CAGA-GFP TGF-b/SMAD3 reporter, GFP fluorescence, 18 h; TGF-beta stimulated, 500 pg/mL final; Potency, µM (highest dose often 46.1 µM), inactives show at the top dose activity, negative = inhibition, most hits filed as inhibitors; 410,000 compounds, 1.2% hits; also: potency is read from the fitted curve at half-maximal effect; % is scaled to controls: 0 for no effect and ±100 for the full control effect; nearly all actives have a fitted effect of over 65% in size
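Per well, imaged GFP fluorescence of HEPG2 CAGA-GFP cells gives the signal; cells get compound, then TGF-beta (500 pg/mL final), 18 h at 37 degrees C; %Activity versus -TGF-beta and +DMSO controls.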
TDP1 cell noCPT: qHTS for Inhibitors of human tyrosyl-DNA phosphodiesterase 1 (TDP1): qHTS in cells in absence of CPT | DT40 Tdp1-/- hTDP1 cells, no CPT, ATP luminescence, 48 h | Potency, µM (doses to about 46.2 µM), inactives show at the highest dose activity change, negative = growth inhibition, hits mostly inhibitors | 420,000 compounds, 15% hits | AID 686978, 2013; also: potency is read from the fitted curve at half-maximal effect; % is scaled to controls: 0 for no effect and ±100 for the full control effect; nearly all actives have a fitted effect of over 55% in size
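A cellular qHTS used chicken DT40 cells lacking endogenous Tdp1 but carrying stably transfected human TDP1. Compounds were applied without camptothecin, and cell growth kinetics were judged by ATP-dependent luminescence after ≥48 hr.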
The depositor's hits bear a star; [ ] = another dose, or the depositor's remark. Sampled rows, rich in hits. Any-hit rate of the full collection: about 19%. Unless noted, calls follow the shape of the dose curve; as a rule, active = well fitted curve in the direction sought with a large enough effect; inconclusive = small, poorly fitted or top-dose-only effect, or another doubt; inactive = no such curve, though single readings can be large; an effect the other way counts as inactive or inconclusive.

For Cc1nn(-c2ccccc2)nc1C(=O)Nc1cccc(C(=O)NC2CC2)c1 the results were HepG2 tox -15%, DT40 TDP1 CPT inconclusive, IL-1B inflam inh 9, TGFb SMAD3 inh -1% and TDP1 cell noCPT 15µM*.
O=C(NNC(=O)c1cccc2ccccc12)c1ccc(Cl)cc1Cl was read as HepG2 tox -22%, DT40 TDP1 CPT inconclusive, IL-1B inflam inh -16, TGFb SMAD3 inh -14% and TDP1 cell noCPT inconclusive.
Screening CC12CCC=CC1C(c1ccc(/C=C/c3ccccc3)cc1F)N(Cc1ccccc1)C2=O (centres undefined) returned HepG2 tox -33%, TDP1 inh 9% and TGFb SMAD3 inh -5%.
`CCOc1cc(N2CCOCC2)c(OCC)cc1NC(=O)c1ccc(S(C)(=O)=O)cc1` gave HepG2 tox 4%, DT40 TDP1 CPT -2%, IL-1B inflam inh -3, TDP1 inh 0%, TGFb SMAD3 inh 0% and TDP1 cell noCPT -21%.
For COc1ccc(/C=C/C(=O)OCC(=O)c2ccc3c(c2)NC(=O)CO3)c(OC)c1 the results were HepG2 tox -1%, DT40 TDP1 CPT -8%, IL-1B inflam inh -52*, TDP1 inh -4%, TGFb SMAD3 inh 4% and TDP1 cell noCPT 4%.
For Cc1ccc(C)c(N2CCN(C(=O)c3ccc(Cn4c(=S)[nH]c5ccc(N6CCOCC6)cc5c4=O)cc3)CC2)c1 the results were HepG2 tox 2%, DT40 TDP1 CPT inconclusive, IL-1B inflam inh 7, TDP1 inh 5%, TGFb SMAD3 inh -19% and TDP1 cell noCPT 15µM*.
Screening CC(C)[C@H](NC(=O)C1CCN(C(=O)[C@@H]2CCCN2)CC1)C(=O)NCc1ccc(F)cc1 returned HepG2 tox -8%, DT40 TDP1 CPT 2%, IL-1B inflam inh 0, TGFb SMAD3 inh 2% and TDP1 cell noCPT -5%.
COc1ccc(CN2CCC2(C)C(=O)NCc2ccc3c(c2)OCO3)c2ccccc12 (centres undefined) was read as HepG2 tox -28%, DT40 TDP1 CPT 23µM*, IL-1B inflam inh 12, TGFb SMAD3 inh inconclusive and TDP1 cell noCPT inconclusive.
For Cc1ccc(N=Cc2ccc(N(C)C)cc2)cc1 the results were HepG2 tox -25%, DT40 TDP1 CPT -2%, IL-1B inflam inh -14, TDP1 inh 7%, TGFb SMAD3 inh -13% and TDP1 cell noCPT 2%.
`COC(=O)c1ccc2nc(Nc3nc4c(F)cc(F)cc4s3)sc2c1` gave HepG2 tox -8%, DT40 TDP1 CPT inconclusive, IL-1B inflam inh 22, TDP1 inh 1%, TGFb SMAD3 inh -8% and TDP1 cell noCPT 16µM*.
`CC(=O)N1N=C(c2cccc([N+](=O)[O-])c2)OC1c1ccc(Cl)cc1Cl` (centres undefined) gave HepG2 tox 0%, DT40 TDP1 CPT -10%, IL-1B inflam inh -52*, TDP1 inh 8%, TGFb SMAD3 inh -16% and TDP1 cell noCPT inconclusive.
For CC[C@]12c3[nH]c4cc(-c5ccco5)ccc4c3CCN1C(=O)[C@@H](CC(=O)NCCCn1ccnc1)C[C@@H]2C(=O)N1CCN(C(=O)C2CC2)CC1 the results were HepG2 tox -13%, DT40 TDP1 CPT 3%, IL-1B inflam inh 0, TDP1 inh 2%[56.1 µM], TGFb SMAD3 inh 4% and TDP1 cell noCPT 1%.
For CCC(C)Sc1cccc(-c2nc3ccc(Cl)cn3c2NCc2ccccc2)c1 (centres undefined) the results were HepG2 tox -7%, DT40 TDP1 CPT 23µM*, IL-1B inflam inh -54*, TDP1 inh -16%, TGFb SMAD3 inh inconclusive and TDP1 cell noCPT 16µM*.
For COc1ccccc1/C=N/NC(=O)CSc1ccc2ccccc2n1 the results were HepG2 tox -5%, DT40 TDP1 CPT inconclusive, IL-1B inflam inh 42, TGFb SMAD3 inh 0% and TDP1 cell noCPT inconclusive.
Screening Cc1ccc(Nc2c(-c3ccccn3)nc3ccc(Br)cn23)cc1 returned HepG2 tox 9%, DT40 TDP1 CPT 9.2µM*, TDP1 inh 12%, TGFb SMAD3 inh -34% and TDP1 cell noCPT 21µM*.
`COc1ccccc1NC(=O)c1nnn(-c2ccc(F)cc2)c1C` gave HepG2 tox 3%, DT40 TDP1 CPT -16%, TDP1 inh 3%, TGFb SMAD3 inh 1% and TDP1 cell noCPT 12%.
CCc1ccc(NC(=S)N(Cc2cccnc2)Cc2ccco2)cc1 was read as HepG2 tox -27%, DT40 TDP1 CPT inconclusive, IL-1B inflam inh -67*, TDP1 inh 4%, TGFb SMAD3 inh 0% and TDP1 cell noCPT 18µM*.
Screening COC(=O)c1ccc(/C=C2/SC(=S)N(CCCC(=O)Nc3ccc(O)cc3)C2=O)cc1 returned HepG2 tox 1%, DT40 TDP1 CPT inconclusive, IL-1B inflam inh inconclusive, TDP1 inh 3%, TGFb SMAD3 inh 5% and TDP1 cell noCPT 13µM*.
Screening CCn1cc(Cl)c(C(=O)N2N=C3/C(=C/c4cccs4)CCCC3C2c2cccs2)n1 (centres undefined) returned HepG2 tox -2%, DT40 TDP1 CPT 18µM*, IL-1B inflam inh inconclusive, TDP1 inh 3%, TGFb SMAD3 inh 5% and TDP1 cell noCPT inconclusive.
O=C1OCCN1/N=C\c1ccc([N+](=O)[O-])o1 was read as TDP1 inh 10%[21 µM].
Screening COc1ccc(CN2CCCC(CO)(Cc3ccc(F)cc3)C2)c(OC)c1OC (centres undefined) returned HepG2 tox -44%, DT40 TDP1 CPT 15µM*, IL-1B inflam inh -16, TGFb SMAD3 inh -3% and TDP1 cell noCPT inconclusive.
For COc1c2c(cc3oc(CO[C@@H]4O[C@H](CO)[C@@H](O)[C@H](O)[C@H]4O)cc(=O)c13)O[C@H](C(C)(C)O)C2 the results were HepG2 tox -3%, DT40 TDP1 CPT 1%, IL-1B inflam inh 17, TDP1 inh 0%, TGFb SMAD3 inh 4% and TDP1 cell noCPT -11%.
Screening Cc1c(Cl)cccc1NC(=O)CNS(=O)(=O)c1cccs1 returned HepG2 tox 4%, DT40 TDP1 CPT -4%, TDP1 inh 7%, TGFb SMAD3 inh 11% and TDP1 cell noCPT -3%.
